From PubChem BioAssay (EPA / NIEHS)
Records with an inconclusive call do not appear. Active and inactive are the calls of the source. The calls were made as follows, unless noted: active = hit-call score of the fitted dose curve at least 0.9, where 1 is the maximum; inactive = score below 0.9.

What was measured:
[1] = biological target: Glucocorticoid receptor (Homo sapiens) (UniProt P04150); assay: ATG_GR_TRANS: Attagene TRANS-FACTORIAL HepG2 Assay for human Glucocorticoid Receptor (GR) (AID 2282978; active = hit-call score of the fitted dose curve at least 0.9, where 1 is the maximum;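 also: activators score as hits since higher reporter transcript over DMSO is fitted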); conditions: HepG2 Attagene TRANS GR reporter, mRNA transcription
Procedure, shortened: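 After 24 h incubation with test chemical, transfected HepG2 cells were lysed for RNA; reporter cDNA was amplified, FAM-labelled, HpaI-digested and sized on a capillary analyser. Signal gain relative to DMSO was scored.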

[2] = biological target: Hepatocyte nuclear factor 4-alpha (Homo sapiens) (UniProt P41235); assay: ATG_HNF4a_TRANS: Attagene TRANS-FACTORIAL HepG2 Assay for human Hepatocyte Nuclear Factor 4 alpha (HNF4a) (AID 2282982; active = hit-call score of the fitted dose curve at least 0.9, where 1 is the maximum); conditions: HepG2 HNF4a transactivation reporter, mRNA readout
Procedure, shortened: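 Readout is fluorescent reporter-transcript fragments resolved by capillary electrophoresis after RT-PCR from HepG2 cells dosed for 24 h. Cells carried transfected GAL4-UAS reporter constructs measuring exogenous NR-GAL4 chimera activity; DMSO served as baseline.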

[3] = ATG_M_06_TRANS: Attagene TRANS-FACTORIAL HepG2 Assay for M06 Transcription Factor (Internal Marker) (AID 2282983; active = hit-call score of the fitted dose curve at least 0.9, where 1 is the maximum); conditions: HepG2 Attagene TRANS M06 internal marker reporter
Procedure, shortened: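 After a 24 h chemical treatment of transfected HepG2, RNA underwent DNase I treatment, reverse transcription and reporter-specific PCR; labelled, HpaI-digested products were sized by capillary electrophoresis. Signal increase relative to DMSO defined activity.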

[4] = ATG_M_32_TRANS: Attagene TRANS-FACTORIAL HepG2 Assay for M32 Transcription Factor (Internal Marker) (AID 2282984; active = hit-call score of the fitted dose curve at least 0.9, where 1 is the maximum;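 also: transcript level of a background control reporter unit measured by RT-PCR and capillary electrophoresis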); conditions: HepG2 Attagene TRANS M32 internal marker reporter
Procedure, shortened: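 Measures reporter mRNA induction in human HepG2 liver cells after 24 h chemical treatment. Transcripts from transiently transfected GAL4-UAS reporter units are amplified, fluorescently labelled and sized by capillary electrophoresis; gain of signal relative to DMSO.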

[5] = biological target: Nuclear receptor subfamily 4 group A member 2 (Homo sapiens) (UniProt P43354); assay: ATG_NURR1_TRANS: Attagene TRANS-FACTORIAL HepG2 Assay for human Nuclear Receptor Related Protein 1 (NURR1) (AID 2282985; active = hit-call score of the fitted dose curve at least 0.9, where 1 is the maximum); conditions: HepG2 Attagene TRANS reporter, mRNA readout
Procedure, shortened: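 Transient transfection of HepG2, human liver cells, with multiple GAL4-UAS reporter transcription units. Cells dosed 24 h, RNA isolated, reverse-transcribed, PCR-amplified, FAM-labelled, HpaI-digested, sized by capillary electrophoresis. DMSO served as negative control.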

[6] = biological target: Transcriptional activator Myb (Homo sapiens) (UniProt P10242); assay: ATG_Myb_CIS: Attagene CIS-FACTORIAL HepG2 Assay for human Myeloblastosis (Myb) Proto-Oncogene Transcription Factor (AID 2282986); conditions: HepG2 Attagene CIS-FACTORIAL Myb reporter transcription; actives raise or lower the signal
Procedure, shortened: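 After 24 h of compound dosing, total RNA from transfected HepG2 cells is reverse-transcribed and the reporter sequences amplified, labeled and separated by capillary electrophoresis. Values come from bidirectional fitting against DMSO.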

[7] = biological target: Nuclear respiratory factor 1 (Homo sapiens) (UniProt Q16656); assay: ATG_NRF1_CIS: Attagene CIS-FACTORIAL HepG2 Assay for human Nuclear Respiratory Factor 1 (NRF1) Orphan Gene (AID 2282987); conditions: HepG2 NRF1 cis-element reporter, Attagene multiplex; actives raise or lower the signal
Procedure, shortened: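 Measured: fluorescent reporter-specific RT-PCR products from transfected HepG2 cells, separated by capillary electrophoresis. Exposure lasted 24 h. Analysis used bidirectional curve fitting with DMSO as negative control.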

[8] = ATG_NFI_CIS: Attagene CIS-FACTORIAL HepG2 Assay for human Nuclear Factor I (NFI) (AID 2282989); conditions: HepG2 cis-regulatory reporter, NFI response element transcription; actives raise or lower the signal
Procedure, shortened: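 Cells: human liver HepG2, transiently transfected with promoter-regulated reporter transcription units. Exposure 24 h. Detection: fluorescent RT-PCR products separated by capillary electrophoresis, normalised to DMSO negative control.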

[9] = biological target: Myc proto-oncogene protein (Homo sapiens) (UniProt P01106); assay: ATG_Myc_CIS: Attagene CIS-FACTORIAL HepG2 Assay for human Myelocytomatosis (Myc) Proto-Oncogene Transcription Factor (AID 2282990); conditions: HepG2, Attagene cis-reporter transcription factor activity; actives raise or lower the signal
Procedure, shortened: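 HepG2, transient MRTU transfection (cis promoters, endogenous TFs); 24 h dosing; TriZol RNA → oligo(dT) RT → PCR → 6-FAM primer extension → HpaI cut → CE. Bidirectional fit vs DMSO.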

[10] = ATG_NF_kB_CIS: Attagene CIS-FACTORIAL HepG2 Assay for human Nuclear Factor Kappa B (NF-kB) (AID 2282991); conditions: HepG2 Attagene cis-factorial NF-kB reporter mRNA; actives raise or lower the signal
Procedure, shortened: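 Fluorescence of labelled RT-PCR products separated by capillary electrophoresis gives reporter mRNA levels from transfected HepG2 cells exposed 24 h; values are fitted in both directions relative to DMSO.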

[11] = ATG_NRF2_ARE_CIS: Attagene CIS-FACTORIAL HepG2 Assay for human Nuclear Factor Erythroid 2 Related Factor 2 (NFR2) response to Antioxidant Response Elements (ARE) (AID 2282992); conditions: HepG2 Attagene ARE/NRF2 reporter, transcription factor activity; actives raise or lower the signal
Procedure, shortened: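 Cis-factorial assay: transfected HepG2 reporter library, 24 h dosing, mRNA readout via RT-PCR/CE; DMSO-referenced bidirectional analysis.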

[12] = ATG_Oct_MLP_CIS: Attagene CIS-FACTORIAL HepG2 Assay for human Octamer-Binding Transcription Factor (Oct) (AID 2282993); conditions: HepG2 Attagene cis-factorial Oct reporter, mRNA; actives raise or lower the signal
Procedure, shortened: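 HepG2, transient MRTU transfection, cis promoter elements; 24 h dosing; RT-PCR/CE fluorescence read-out of reporter mRNA; fit both directions vs DMSO.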

[13] = biological target: Cellular tumor antigen p53 (Homo sapiens) (UniProt P04637); assay: ATG_p53_CIS: Attagene CIS-FACTORIAL HepG2 Assay for human p53 Transcription Factor (AID 2282994); conditions: HepG2 p53 cis-element reporter, Attagene mRNA; actives raise or lower the signal
Procedure, shortened: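 Using HepG2 hepatoma cells carrying cis-acting multiplexed reporters, mRNA induction is detected after a 24 h exposure. Gain- and loss-of-signal responses are fitted relative to DMSO-treated cells.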

[14] = biological target: Oxysterols receptor LXR-beta (Homo sapiens) (UniProt P55055); assay: ATG_LXRb_TRANS: Attagene TRANS-FACTORIAL HepG2 Assay for human Liver X Receptor beta (LXRb) (AID 2282981; active = hit-call score of the fitted dose curve at least 0.9, where 1 is the maximum); conditions: HepG2 Attagene TRANS GAL4-LXRb reporter, mRNA
Procedure, shortened: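 Transient transfection HepG2 (multiplexed RTUs, GAL4-UAS); NR-Gal4 chimera; 24 h exposure; RNA → RT-PCR → 6-FAM primer extension → HpaI → CE; increase vs DMSO.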

[15] = BSK_3C_TissueFactor: BioMAP Diversity Plus: 3C Assay for Tissue Factor Biomarker Activity (AID 2282997); conditions: BioMAP 3C HUVEC, tissue factor biomarker readout; actives raise or lower the signal
Procedure, shortened: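 Human vascular primary cells (umbilical vein endothelium) received test chemical; Tissue Factor was determined by ELISA at 24 h, and both gain and loss of signal versus DMSO were fitted.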

[16] = BSK_3C_uPAR: BioMAP Diversity Plus: 3C Assay for Urokinase-type plasminogen activator receptor (uPAR) Biomarker Activity (AID 2282998); conditions: BioMAP 3C HUVEC, uPAR biomarker ELISA; actives raise or lower the signal
Procedure, shortened: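 A multiplexed primary-cell system built on human umbilical vein endothelium was used, with chemical present for 24 h before reading. Cell-surface uPAR was detected by ELISA; signal change in either direction counted against DMSO.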

[17] = BSK_3C_VCAM1: BioMAP Diversity Plus: 3C Assay for Vascular cell adhesion molecule 1 (VCAM1) Biomarker Activity (AID 2282999); conditions: BioMAP 3C HUVEC, VCAM1 ELISA, cytokine-stimulated; actives raise or lower the signal
Procedure, shortened: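 Endothelial cells from human umbilical vein are treated with test chemical. At 24 h, VCAM-1 is measured by ELISA, and responses in either direction are fitted relative to DMSO.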

[18] = biological target: Oxysterols receptor LXR-alpha (Homo sapiens) (UniProt Q13133); assay: ATG_LXRa_TRANS: Attagene TRANS-FACTORIAL HepG2 Assay for human Liver X Receptor alpha (LXRa) (AID 2282980; active = hit-call score of the fitted dose curve at least 0.9, where 1 is the maximum); conditions: HepG2 Attagene TRANS reporter, LXRa transactivation
Procedure, shortened: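 Read-out: reporter transcript levels by RT-PCR plus capillary electrophoresis, fluorescence intensity. Transiently transfected HepG2, exogenous NR-GAL4 chimera, GAL4-UAS reporters; 24 h compound exposure. Activity = increase over DMSO negative control.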

Chain of Cellular tumor antigen p53 (Homo sapiens) (P04637 whole entry, looked up): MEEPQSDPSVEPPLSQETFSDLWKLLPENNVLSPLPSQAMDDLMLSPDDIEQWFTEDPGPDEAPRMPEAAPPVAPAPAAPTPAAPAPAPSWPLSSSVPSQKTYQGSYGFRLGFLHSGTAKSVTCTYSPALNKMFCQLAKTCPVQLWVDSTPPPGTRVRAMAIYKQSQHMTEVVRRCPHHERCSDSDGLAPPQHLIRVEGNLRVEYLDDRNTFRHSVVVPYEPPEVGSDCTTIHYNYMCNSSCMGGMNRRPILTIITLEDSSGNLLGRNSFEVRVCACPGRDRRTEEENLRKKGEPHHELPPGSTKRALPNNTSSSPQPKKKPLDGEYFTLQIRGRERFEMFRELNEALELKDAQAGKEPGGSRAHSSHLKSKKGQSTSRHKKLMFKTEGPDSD
Chain of Nuclear receptor subfamily 4 group A member 2 (Homo sapiens) (P43354 whole entry, looked up, the tested form may be a part): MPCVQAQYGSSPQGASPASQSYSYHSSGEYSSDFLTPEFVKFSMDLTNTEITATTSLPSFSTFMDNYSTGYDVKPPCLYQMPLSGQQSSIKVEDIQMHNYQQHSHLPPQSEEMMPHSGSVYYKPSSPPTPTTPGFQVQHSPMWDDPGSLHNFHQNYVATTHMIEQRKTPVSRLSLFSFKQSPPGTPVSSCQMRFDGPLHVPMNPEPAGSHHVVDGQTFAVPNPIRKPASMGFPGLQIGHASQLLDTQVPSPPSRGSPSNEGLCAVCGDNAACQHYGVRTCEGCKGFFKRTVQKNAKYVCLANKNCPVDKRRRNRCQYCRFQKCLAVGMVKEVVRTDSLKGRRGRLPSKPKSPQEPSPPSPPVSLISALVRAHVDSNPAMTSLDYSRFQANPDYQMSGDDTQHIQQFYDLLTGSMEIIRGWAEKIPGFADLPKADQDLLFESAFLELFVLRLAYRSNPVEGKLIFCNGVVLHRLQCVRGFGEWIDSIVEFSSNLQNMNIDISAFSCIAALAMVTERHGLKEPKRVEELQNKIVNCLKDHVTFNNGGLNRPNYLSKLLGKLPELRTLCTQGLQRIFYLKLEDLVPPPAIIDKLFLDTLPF
Chain of Myc proto-oncogene protein (Homo sapiens) (P01106 whole entry, looked up): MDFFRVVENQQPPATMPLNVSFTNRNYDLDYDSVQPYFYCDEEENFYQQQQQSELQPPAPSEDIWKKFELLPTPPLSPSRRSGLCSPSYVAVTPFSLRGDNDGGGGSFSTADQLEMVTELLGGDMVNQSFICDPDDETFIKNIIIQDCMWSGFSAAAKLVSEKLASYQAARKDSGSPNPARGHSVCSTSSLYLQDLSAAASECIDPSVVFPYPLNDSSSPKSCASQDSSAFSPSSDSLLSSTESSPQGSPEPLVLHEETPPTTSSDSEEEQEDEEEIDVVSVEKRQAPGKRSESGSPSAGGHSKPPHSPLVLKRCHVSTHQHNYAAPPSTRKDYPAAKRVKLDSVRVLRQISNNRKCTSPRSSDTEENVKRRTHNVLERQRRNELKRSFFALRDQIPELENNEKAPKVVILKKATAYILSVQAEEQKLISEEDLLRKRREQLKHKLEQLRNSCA
Chain of Transcriptional activator Myb (Homo sapiens) (P10242 whole entry, looked up): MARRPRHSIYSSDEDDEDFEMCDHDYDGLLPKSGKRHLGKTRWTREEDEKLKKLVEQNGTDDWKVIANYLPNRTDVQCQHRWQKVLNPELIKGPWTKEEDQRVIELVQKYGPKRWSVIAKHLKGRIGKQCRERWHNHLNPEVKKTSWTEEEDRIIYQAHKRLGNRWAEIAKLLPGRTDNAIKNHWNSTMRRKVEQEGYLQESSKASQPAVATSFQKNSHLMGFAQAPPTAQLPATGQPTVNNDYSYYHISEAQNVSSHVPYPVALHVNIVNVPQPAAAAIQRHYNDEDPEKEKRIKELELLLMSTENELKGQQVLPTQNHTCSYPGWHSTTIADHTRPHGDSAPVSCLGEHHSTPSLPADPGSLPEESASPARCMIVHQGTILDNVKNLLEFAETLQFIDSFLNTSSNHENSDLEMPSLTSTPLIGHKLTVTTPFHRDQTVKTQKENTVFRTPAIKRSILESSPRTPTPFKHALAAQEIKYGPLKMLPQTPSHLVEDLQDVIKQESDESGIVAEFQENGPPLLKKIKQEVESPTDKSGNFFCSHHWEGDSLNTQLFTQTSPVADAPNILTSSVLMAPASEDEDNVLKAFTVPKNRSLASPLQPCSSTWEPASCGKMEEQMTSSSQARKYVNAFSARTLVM
Chain of Oxysterols receptor LXR-beta (Homo sapiens) (P55055 whole entry, looked up, the tested form may be a part): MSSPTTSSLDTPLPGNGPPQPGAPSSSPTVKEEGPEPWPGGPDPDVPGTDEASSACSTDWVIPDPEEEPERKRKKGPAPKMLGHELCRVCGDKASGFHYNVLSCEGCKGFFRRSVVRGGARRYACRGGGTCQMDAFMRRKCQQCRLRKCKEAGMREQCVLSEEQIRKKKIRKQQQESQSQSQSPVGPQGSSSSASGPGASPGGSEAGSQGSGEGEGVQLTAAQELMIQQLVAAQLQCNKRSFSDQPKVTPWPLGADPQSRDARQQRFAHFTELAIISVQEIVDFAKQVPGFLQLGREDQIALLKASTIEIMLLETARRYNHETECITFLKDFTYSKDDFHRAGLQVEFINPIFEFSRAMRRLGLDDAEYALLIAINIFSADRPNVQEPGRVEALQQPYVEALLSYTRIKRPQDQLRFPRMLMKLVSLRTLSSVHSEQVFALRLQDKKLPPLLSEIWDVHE
Chain of Nuclear respiratory factor 1 (Homo sapiens) (Q16656 whole entry, looked up): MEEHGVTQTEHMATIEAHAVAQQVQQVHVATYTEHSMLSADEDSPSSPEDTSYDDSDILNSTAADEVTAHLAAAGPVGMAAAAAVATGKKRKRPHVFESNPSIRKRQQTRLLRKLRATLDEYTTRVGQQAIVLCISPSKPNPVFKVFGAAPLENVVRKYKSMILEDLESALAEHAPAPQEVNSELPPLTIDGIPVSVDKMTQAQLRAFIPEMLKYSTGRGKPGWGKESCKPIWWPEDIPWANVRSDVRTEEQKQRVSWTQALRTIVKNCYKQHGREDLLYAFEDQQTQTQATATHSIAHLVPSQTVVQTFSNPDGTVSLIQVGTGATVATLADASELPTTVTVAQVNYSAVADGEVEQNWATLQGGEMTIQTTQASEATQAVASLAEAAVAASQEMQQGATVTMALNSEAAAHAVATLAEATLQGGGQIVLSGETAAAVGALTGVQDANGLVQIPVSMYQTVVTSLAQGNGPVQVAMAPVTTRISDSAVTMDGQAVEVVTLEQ
Chain of Glucocorticoid receptor (Homo sapiens) (P04150 whole entry, looked up): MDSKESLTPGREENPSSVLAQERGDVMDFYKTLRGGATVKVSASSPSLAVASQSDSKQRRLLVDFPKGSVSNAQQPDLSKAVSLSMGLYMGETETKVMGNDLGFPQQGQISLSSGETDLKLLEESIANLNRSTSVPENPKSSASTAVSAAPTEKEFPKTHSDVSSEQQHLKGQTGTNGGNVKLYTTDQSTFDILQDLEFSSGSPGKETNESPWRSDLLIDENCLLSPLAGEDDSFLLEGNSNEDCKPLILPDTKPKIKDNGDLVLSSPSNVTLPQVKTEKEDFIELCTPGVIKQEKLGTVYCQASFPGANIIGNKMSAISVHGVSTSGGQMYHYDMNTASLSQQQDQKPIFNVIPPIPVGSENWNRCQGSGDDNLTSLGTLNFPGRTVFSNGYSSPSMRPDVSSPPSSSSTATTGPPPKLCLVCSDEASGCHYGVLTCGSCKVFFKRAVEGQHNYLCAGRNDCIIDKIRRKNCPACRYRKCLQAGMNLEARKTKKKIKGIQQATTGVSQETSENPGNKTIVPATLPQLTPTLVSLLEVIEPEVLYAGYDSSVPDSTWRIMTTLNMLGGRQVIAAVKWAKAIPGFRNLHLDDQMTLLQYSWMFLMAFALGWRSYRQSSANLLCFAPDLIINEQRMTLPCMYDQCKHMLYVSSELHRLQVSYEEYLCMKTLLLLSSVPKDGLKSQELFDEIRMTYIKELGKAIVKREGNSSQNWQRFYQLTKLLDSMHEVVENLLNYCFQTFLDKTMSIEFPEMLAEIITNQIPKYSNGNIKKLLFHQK
Chain of Oxysterols receptor LXR-alpha (Homo sapiens) (Q13133 whole entry, looked up, the tested form may be a part): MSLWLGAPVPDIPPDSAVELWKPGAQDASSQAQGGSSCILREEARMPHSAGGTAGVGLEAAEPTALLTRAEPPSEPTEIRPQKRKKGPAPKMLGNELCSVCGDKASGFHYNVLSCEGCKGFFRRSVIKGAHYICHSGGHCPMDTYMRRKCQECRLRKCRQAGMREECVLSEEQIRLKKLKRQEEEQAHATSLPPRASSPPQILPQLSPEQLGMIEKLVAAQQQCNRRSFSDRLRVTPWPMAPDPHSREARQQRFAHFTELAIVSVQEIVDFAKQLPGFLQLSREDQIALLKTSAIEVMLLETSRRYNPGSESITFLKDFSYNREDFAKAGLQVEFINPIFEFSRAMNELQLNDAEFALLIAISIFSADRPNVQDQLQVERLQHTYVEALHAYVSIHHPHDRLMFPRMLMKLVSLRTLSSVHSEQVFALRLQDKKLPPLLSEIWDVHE
Chain of Hepatocyte nuclear factor 4-alpha (Homo sapiens) (P41235 whole entry, looked up, the tested form may be a part): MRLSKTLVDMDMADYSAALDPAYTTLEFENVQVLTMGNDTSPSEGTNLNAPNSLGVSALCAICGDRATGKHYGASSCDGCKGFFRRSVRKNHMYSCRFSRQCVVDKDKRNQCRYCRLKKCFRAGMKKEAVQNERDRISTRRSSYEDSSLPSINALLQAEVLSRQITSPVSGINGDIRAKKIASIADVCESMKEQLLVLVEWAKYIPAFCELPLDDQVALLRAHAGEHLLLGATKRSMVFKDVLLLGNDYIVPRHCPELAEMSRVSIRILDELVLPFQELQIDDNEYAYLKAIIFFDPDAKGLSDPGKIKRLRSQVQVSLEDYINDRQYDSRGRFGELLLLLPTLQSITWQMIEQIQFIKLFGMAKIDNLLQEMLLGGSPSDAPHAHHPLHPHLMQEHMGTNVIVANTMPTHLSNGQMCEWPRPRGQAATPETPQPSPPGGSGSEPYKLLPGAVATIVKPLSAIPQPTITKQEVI

Structure (SMILES)	outcome [1]	outcome [2]	outcome [3]	outcome [4]	outcome [5]	outcome [6]	outcome [7]	outcome [8]	outcome [9]	outcome [10]	outcome [11]	outcome [12]	outcome [13]	outcome [14]	AC50 [11]	outcome [15]	outcome [16]	outcome [17]	outcome [18]
OCCCO	inactive	inactive	inactive	inactive	inactive	inactive	inactive	inactive	inactive	inactive	inactive	inactive	inactive	–	–	–	–	–	–
O=C(C=Cc1ccccc1)OCCCc1ccccc1	inactive	inactive	–	inactive	inactive	inactive	–	inactive	inactive	inactive	–	inactive	inactive	inactive	58 µM (active)	–	–	–	–
Nc1ccc(N)c([N+](=O)[O-])c1	inactive	–	inactive	inactive	–	inactive	–	–	inactive	–	–	inactive	inactive	inactive	–	inactive	inactive	inactive	–
CC(O)CN (stereo not drawn)	inactive	inactive	–	inactive	inactive	inactive	–	inactive	inactive	–	inactive	–	–	inactive	–	–	–	–	inactive
CC(C)(CO)CO	inactive	inactive	inactive	–	–	inactive	inactive	inactive	inactive	–	inactive	–	inactive	–	–	inactive	inactive	inactive	inactive
CCCC[N+](C)(CCCC)CCCC	inactive	–	–	inactive	–	inactive	inactive	inactive	inactive	–	inactive	inactive	–	inactive	–	–	–	–	inactive
C1=COCCC1	inactive	–	inactive	inactive	inactive	inactive	inactive	inactive	inactive	inactive	inactive	inactive	inactive	–	–	–	–	–	inactive
CC(C)N(c1ccccc1)C(C)C	inactive	inactive	inactive	–	inactive	inactive	inactive	inactive	inactive	inactive	inactive	inactive	–	inactive	–	–	–	–	–
CC(C)(C)c1cc(CCC(=O)OCCSCCOC(=O)CCc2cc(C(C)(C)C)c(O)c(C(C)(C)C)c2)cc(C(C)(C)C)c1O	inactive	inactive	–	inactive	inactive	inactive	inactive	inactive	inactive	inactive	inactive	inactive	inactive	inactive	–	–	–	–	–
CC(=O)c1ccc(C)cc1	inactive	inactive	inactive	inactive	–	inactive	inactive	–	inactive	inactive	inactive	inactive	–	inactive	–	inactive	inactive	inactive	–
NC(=O)c1cnccn1	inactive	inactive	inactive	–	inactive	inactive	inactive	inactive	inactive	inactive	inactive	–	inactive	inactive	–	–	–	–	–
